# An excerpt weighted towards active compounds, which were near 7.9% of everything screened.
# KB-V1 MDR tox: kills drug-selected multidrug resistant KB-V1 cells. 3.4% of 400,000 active. Potency, µM (top dose mostly 46.1 µM), hits mostly cytotoxic. KB-V1 MDR cells viability, CellTiter-Glo, 72 h; further: on the % scale 0 is the no-effect control and ±100 the full control effect; nearly all actives have a fitted effect of over 60% in size
#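 qHTS viability screen in drug-selected KB-V1 MDR cells: 72 h compound treatment at 37 degrees C, ATP luminescence end point.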
# KB-3-1 tox: KB-3-1 parental cell cytotoxicity | 1.4% of 400,000 active | KB-3-1 viability, CellTiter-Glo ATP luminescence, 72 h | Potency, µM (highest dose often 46.1 µM), hits mostly cytotoxic; further: on the % scale 0 is the no-effect control and ±100 the full control effect; nearly all actives have a fitted effect of over 60% in size
#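 Parental KB-3-1 adenocarcinoma cells in phenol-red-free DMEM with 10% FBS were pin-treated with compounds at several concentrations, incubated 72 h at 37 °C, and viability read by CellTiter-Glo luminescence; concentration-effect curves were fitted after normalization.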
# MCF10A rerep: induces DNA re-replication in MCF 10a normal breast cells; MCF 10A DNA re-replication, Hoechst nuclear intensity, 48 h; Potency, µM (doses to about 46.1 µM), for inactives: at the highest dose activity, positive = re-replication, hits mostly activators; 2.9% of 350,000 active; AID 624296; further: % of control where 0% means no effect; nearly all actives have a fitted effect of over 50% in size
# SW480 rereplic: DNA re-replication induction in SW480 cells; Potency, µM (highest dose often 46.1 µM), inactives show top-dose re-replication activation, most hits filed as activators; SW480 DNA re-replication, Hoechst DNA content imaging, 48 h; 1.8% of 340,000 active; further: % of control where 0% means no effect; nearly all actives have a fitted effect of over 55% in size
#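 First, 250 cells per well were seeded. Next, compound or vehicle (23 nL) was pinned in, plates sat 48 hr at 37 C. Finally Hoechst was added for 40 min before fluorescence scanning.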
# HT1080NT lethal: kills 2HG-producing HT-1080-NT fibrosarcoma cells; Potency, µM (highest dose often 46.1 µM), for inactives: at the top dose activity, negative = less viability, usual class: cytotoxic; AID 686970; 1.6% of 360,000 active; HT-1080-NT fibrosarcoma viability, CellTiter-Glo ATP luminescence, 48 h;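 further: NT is the 2HG producing partner of a matched IDH1 knockdown line; 0% = DMSO-treated cells and -100% = media-only wells without cells; nearly all actives have a fitted effect of over 55% in size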
#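 Read-out is CellTiter-Glo luminescence after 10 minutes at room temperature, following 48 hours' compound treatment of HT-1080-NT cells (750 cells/well, RPMI, 5% FBS, 37 degrees C).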
# HT1080 IDH1KD tx: toxicity to HT-1080 IDH1 knockdown cells (counter line). HT-1080 IDH1 knockdown viability, ATP luminescence, 48 h. Potency, µM (highest dose often 46.1 µM), for inactives: top-dose activity, negative = toxicity, most hits filed as cytotoxic. 2% of 360,000 active;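 further: 0% = DMSO wells and -100% = cell-free medium wells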
#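 IDH1KD HT-1080 cells, 750/well, RPMI + 5% FBS; compound pinned after 2 h settling; 48 h, 37 °C; CellTiter-Glo luminescence; % activity normalised to DMSO and no-cell wells; curves fitted, classed by r2 and efficacy.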
# * hit, by the source's call; i = inactive; ? = inconclusive; / = no result shown; [ ] = remark or other dose. The call rests on the fitted dose curve; in most records, active means well fitted curve in the direction sought with a large enough effect; inconclusive means small, poorly fitted or top-dose-only effect, or another doubt; inactive means no such curve, though single readings can be large; an effect the other way counts as inactive or inconclusive. Potency means the concentration at half of the fitted maximal effect.
SMILES,KB-V1 MDR tox,KB-3-1 tox,MCF10A rerep,SW480 rereplic,HT1080NT lethal,HT1080 IDH1KD tx
CCN1CCCC1CNC(=O)C1CCN(Cc2nc(-c3cccc(Br)c3)oc2C)CC1 (stereo not given),i,?,?,?,21µM*,?
COC(=O)C1=C(O)/C(=C\c2ccc(OCC(=O)Nc3ccccc3OC)cc2)N=C1C,i,i,0%,7%,14%,12%
O=c1[nH]c(/C=C/c2ccccc2Cl)nc2ccccc12,i,?,16%,18µM*,-3%,-1%
O=C(COC(=O)c1cccc2ccccc12)Nc1ncc(C(F)(F)F)cc1Cl,i,i,-183%[0.0737 µM],-7%,-6%,1%
Cc1ccc2nc(C(C)(C)C)c(Cc3cccc(Cl)c3)n2c1,i,i,/,/,16µM*,?
CCc1ccc(NC(=O)C2CCCN(S(=O)(=O)c3cccc4nonc34)C2)cc1 (stereo not given),i,i,/,/,/,/
CO/N=C/c1ccc(N2CCN(C(=O)c3ccc(C)cc3)CC2)c([N+](=O)[O-])c1,9.2µM*,?,19%,1%,4%,-11%
COc1ccc(NC(=O)CCCn2c(=O)[nH]c3ccccc3c2=O)cc1,i,i,10%,-10%,4%,6%
COc1ccccc1-c1ccc(Nc2cccc(C(C)=O)c2)nn1,13µM*,i,16%,8%,-2%,-25%
COc1cc2cc(CCOC(=O)N3CCCCC3)oc(=O)c2cc1OC,i,i,-3%,-44%[9.22 µM],5%,-1%
O=C(CN1CCN(Cc2ccc(Cl)cc2)C1=O)NCCCN1CCN(c2ccc(F)cc2)CC1,i,?,?,?,?,16µM*
O=C(Nc1ccc2nc(-c3ccco3)c(-c3ccco3)nc2c1)N1CCCCCC1,?,i,18µM*,?,-29%,?
Cc1ccccc1-c1cc(C(=O)n2cccn2)c2cc(Cl)ccc2n1,i,?,2%,3%,?,10µM*
COc1cccc(/C=N/n2c(-c3cc(C)[nH]n3)n[nH]c2=S)c1OC,i,i,-1%,-4%,2%,-2%
CCCCNS(=O)(=O)c1ccc(NC(=O)Cc2ccc(OC)cc2)cc1,i,i,3%,-1%,-1%,-9%
COc1cc(Cl)c(CC(=O)c2c[nH]c3ccccc23)cc1OC,?,13µM*,19%,-1%,-11%,-7%
COc1ccc(-c2nnc3ccc(SCC(=O)N4CCOCC4)nn23)cc1,i,i,-2%,3%,-1%,-8%
O=C(Nc1ccc2c(c1)C(=O)NC2=O)c1ccccc1,i,i,-2%,-1%,14%,21%
CCN(C(=O)CSc1nc(-c2ccccc2)no1)c1cccc(C)c1,i,6.5µM*,/,/,/,/
Cc1ccccc1OCCc1c(C)[nH]c(=S)[nH]c1=O,1.8µM*,1.5µM*,?,3.7µM*,2.3µM*,2.1µM*
COC(=O)c1sccc1NC(=O)c1cccc(Cl)c1,i,i,5%,-1%,-2%,?
CSc1ncc(C(=O)N2CCN(c3ccc(F)cc3)CC2)c(C)n1,?,i,/,/,/,/
O=C(NC(=S)N1CCN(c2nc(-c3ccccc3)cs2)CC1)c1cccnc1,21µM*,i,?,?,-7%,-5%
Cc1ccc(S(=O)(=O)Nc2cccc(C(=O)NCc3cccnc3)c2)cc1F,i,7.3µM*,2.9µM*,6.5µM*,?,6.5µM*
C[C@@H]1COC(=O)CCC/C=C\C[C@@H](CC(=O)N(CCO)Cc2ccccc2)C(=O)N1,i,i,11%,-36%,6%,10%
SMILES,KB-V1 MDR tox,KB-3-1 tox,MCF10A rerep,SW480 rereplic,HT1080NT lethal,HT1080 IDH1KD tx
CCN(CC(=O)Nc1ccc(NC(C)=O)cc1)C(=O)C(c1ccccc1)c1ccccc1,i,i,17%,-1%,3%,27%
CC(C)C(C)(C#N)NC(=O)CSc1ncnc2sc(-c3ccccc3)cc12 (stereo not given),23µM*,i,14%,-1%,13µM*,-5%
O=C(C1CCCC1)N1CCC(CO)(Cc2ccccc2Cl)CC1,?,i,0%,-2%,-21%,-17%
Cc1ccc(C)c(C(=O)CC2(O)C(=O)N(C)c3ccccc32)c1 (stereo not given),i,i,-8%,-10%,0%,10%
NC(=O)C1C(c2ccccc2)=C1c1ccccc1,21µM*,i,-1%,3%,1%,6%
CCOc1c(OC(C)=O)ccc(/C=C/c2ccc3cccc(OC(C)=O)c3n2)c1[N+](=O)[O-],12µM*,?,?,?,?,?
O=C(CN1C(=O)/C(=C/c2ccccc2)SC1=S)N1CCN(CCc2ccccn2)CC1,i,i,5.8µM*,?,4%,7%
Cc1cc(NCCN2CCOCC2)n2nc(C)c(-c3ccccc3)c2n1,i,i,-1%,-8%,-7%,-4%[9.24 µM]
CC(=O)OCn1ncc(N2CCOCC2)c(Br)c1=O,i,i,0%,2%,15%,18%
Cc1nn(Cc2ccc(C(=O)NN)cc2)c(C)c1Cl,i,i,1%,-2%,-14%,?
Nc1c(C(=O)c2ccccc2)sc2nsc(SCCN3CCOCC3)c12,?,i,13µM*,?,-20%,?
CC(=O)N1Cc2cc(C(=O)NCC(F)(F)F)nc(-c3cccc(-c4cccnc4)c3)c2[C@@H]1CCO,i,4.1µM*,/,/,?,6.5µM*
C[C@@H]1C(c2ccc(F)cc2)=NN(c2ccccc2)[C@H]1C(=O)N1CCOC1=O,i,?,?,3%,-18%,-27%
CCN(CC)CCNC(=O)c1ccc(NC(=O)c2ccc(S(=O)(=O)N3CCCCCC3)cc2)cc1,?,?,22%,13%,-7%,-3%

# Screening data deposited in PubChem BioAssay by National Center for Advancing Translational Sciences (NCATS).
